The panel holds about 83,000 compounds, 20% with a hit somewhere; the sample as a whole holds those more often.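 In brief: 96-well plates, 48 h treatment, single concentration, percent growth endpoint.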 Unmarked numbers belong to inactive results. Activity calls are given as the source filed them.

The assay relates to NCI-H322M lung. Briefly: NCI-60 one-dose screen, 48 h (100 = growth as untreated, 0 = no growth, -100 = all killed). Particulars: 10 µM unless noted. The method, then:
Growth inhibition of the NCI-H322M human Non-Small Cell Lung tumor cell line is measured as a screen for anti-cancer activity. Cells are grown in 96 well plates and exposed to the test compound for 48 hours. Compounds are tested at a single concentration, which is 10^-5 M for most compounds. The reported endpoint is percent growth (GI% or GIPRCNT), where numbers from 0 - 100% represent growth inhibition, and numbers from -100% - 0 represent cell death. For example, a value of 40 represents 60% growth inhibition. A value of 0 means no net growth occurred over the course of the experiment. A value of -40 indicates 40% of cells at the beginning of the experiment died by the end of the experiment. A value of -100 means all cells are dead at the end of the experiment.
NCI-60 Human Tumor Cell Lines Screen was performed using the standard one-dose NCI protocol, which is described in more detail at https://dtp.cancer.gov/discovery_development/nci-60/default.htm.
Compounds with GIPRCNT values below 10 were considered active. Activity score was based on GIPRCNT using the following formula: […]
Score is 0 for GIPRCNT values of 100 or above, 50 for GIPRCNT values of 0, and 100 for GIPRCNT values of -100.
With `CC(=O)N(N=Nc1ccccc1)c1cccc2ccccc12`, the growth is 94.3%.

Take `C[C@@H]1CCC[C@H]1CC(N)C(=O)O` (stereo not given in full): the growth is 106%.

Take `CC(C)c1ccc(COCc2cc(CN3CCCC3)c(O)c3ncccc23)cc1`: the growth is 12.2%.

In the case of `O=C(Nn1c2c(sc1=Nc1ccccc1)C(=O)c1ccccc1C2=O)c1cc2ccc1CCc1ccc(cc1)CC2`, the growth is 99.8%.

Regarding `COc1cccc([C@H]2c3[nH]c4ccccc4c3C[C@H]3C(=O)N(CCCCCCC(=O)NO)CC(=O)N23)c1`, the growth was 80.2%.

As for `CCCCC(=O)c1ccco1`, the growth is 105%.

On to `CC(C)N1CN2C(=S)NC3C2N(C1)C(=S)N3C` (stereo not given), for which the growth was 104%.

For `CC1=C(CCC(C)N(C)Cc2ccc(OCCCN3CCCC3)cc2)C(C)(C)CCC1` (stereo not given), the growth was 55.5%.

Consider `N#C/C(=C\c1ccc(-c2ccc(Cl)cc2)o1)C(=O)Nc1ncc(Cc2ccc(Cl)cc2)s1`, for which the growth is 22.8%.

Consider `O=C1NCCC12CCN(c1c(Cl)cncc1-c1ccc(O)cc1)CC2`, for which the growth is 103%.

For the compound `CC(=O)Cc1nsc(NC(=O)c2cc(-c3cc(Cl)cc(Cl)c3)oc2C)n1`, the growth is 100%.

`COC(C(=O)[C@@H](O)[C@@H](C)O)[C@@H]1Cc2cc3cc(O[C@H]4C[C@@H](O[C@H]5C[C@@H](O)[C@H](O)C(C)O5)[C@H](O)C(C)O4)cc(O)c3c(O)c2C(=O)[C@H]1O[C@H]1C[C@@H](O[C@H]2C[C@@H](O[C@H]3C[C@@H](OC)[C@H](O)C(C)O3)[C@@H](O)C(C)O2)[C@H](O)C(C)O1` (stereo not given in full): the growth was 50.2%.

For `Cc1ccc(S(=O)(=O)N2CCCC2CO)cc1` (stereo not given), the growth was 93.6%.

In the case of `O=C(CCCCCCN1CC(=O)N2[C@H](c3cc(Br)cs3)c3[nH]c4ccccc4c3C[C@H]2C1=O)NO`, the growth is 38.5%.

Regarding `CNC(=O)c1cc(Oc2ccc3nc(NC(C)=O)sc3c2)ccn1`, the growth was 104%.

As to `O=C(CI)NC1Oc2ccccc2-c2oc(=O)c(-c3ccccc3)cc21` (stereo not given), the growth was 105%.

`CCN1CCN(c2cc(C(=O)Nc3nc(-c4cc(OC)c(OC)c(OC)c4)cs3)cc(C(F)(F)F)c2)CC1`: the growth is 78%.

For the compound `COC(=O)c1n[nH]c2ccc3nc(-c4cn[nH]c4C(F)(F)F)c4c(c3c12)CCCC4`, the growth is 45.1%.

For the compound `Cn1c(=O)c2[nH]c(N/N=C/c3ccccc3Br)nc2n(C)c1=O`, the growth was 95.5%.

With `CC1=Nc2cnc(Nc3ccc(OCCN4CCCC4)cc3)nc2Nc2ccccc21`, the growth is 44.6%.

Turning to `Cc1c(-c2nc3ccc(F)cc3c(=O)[nH]2)c2ccccc2n1C`, the growth is 78.5%.

As for `COc1cc(CNC(=O)/C=C/C=C/c2ccc3c(c2)OCO3)ccc1OCc1cn(-c2ccc(C)c(C)c2)nn1`, the growth is 82.3%.

Turning to `COc1cc(CNS(=O)(=O)c2ccc(C)cc2)ccc1OCc1cn(-c2ccc(F)cc2)nn1`, the growth is 102%.

As to `COc1ccc(C/C(C)=C(/c2ccc(OCCN3CCCCC3)cc2)c2ccc(OC(=O)NCc3ccccc3)cc2)cc1`, the growth is -81.7% (active).

Turning to `O=C1/C(=C/c2cccs2)SC(=S)N1CCCN1CCOCC1`, the growth is 94.7%.

For `COc1ccc(-c2nc(SCC(C)C)nc(N/N=C\c3ccc(F)cc3)c2C#N)cc1`, the growth was 67.7%.

Consider `C#Cc1cccc(Nc2ncnc3ccc(-c4cncc(NS(C)(=O)=O)c4)cc23)c1`, for which the growth was 1.41% (active).

Consider `CCOC(=O)CSc1ncnc2c1c(-c1ccccc1)c(-c1ccccc1)n2-c1ccc(C)cc1`, for which the growth was 94.4%.

For the compound `O=C1/C(=C/c2ccc(Cl)c(Cl)c2)CN(C(=O)C(Cl)Cl)C/C1=C\c1ccc(Cl)c(Cl)c1`, the growth was -22.8% (active).

Turning to `O=C1CNC(c2ccccc2)C(c2ccccc2)N1` (stereo not given), the growth is 103%.

In the case of `N#CC1=C(c2ccc(Cl)cc2)Nc2c(c(-c3ccc(Cl)cc3)nn2-c2ccccc2)C12C(=O)Nc1ccc(Cl)cc12` (stereo not given), the growth is 83.3%.

For the compound `O=C(Nc1nn(-c2ccc(Cl)cc2Cl)nc1-c1ccccc1)c1ccccc1`, the growth is 99.2%.

With `Cc1ccc(-c2nc(/C=C3/C(=O)Nc4ccccc43)c3ccccn23)cc1`, the growth is 88%.

For `OCc1cccc(-c2ccc3ncc(-c4nc(NC5CC5)ncc4F)n3c2)c1`, the growth was -6.44% (active).

In the case of `CC(C)=CCC[C@](C)(O)[C@H]1CC[C@]2(C)[C@@H]1CC[C@@H]1[C@@]3(C)Cc4nccnc4C(C)(C)[C@@H]3CC[C@]12C`, the growth is 100%.

Consider `CN1C(=O)N(C)C2Nn3c(s/c(=C\c4ccc(C(F)(F)F)cc4)c3=O)=NC21` (stereo not given), for which the growth is 101%.

For `O=C1COCCN1c1ccc(Nc2nc(Cl)nc(OCc3cn(Cc4ccccc4)nn3)n2)cc1`, the growth is 98.2%.

As for `O=C(Nc1nc2ccc(F)cc2s1)c1cccnc1Nc1ccc(Cl)cc1`, the growth is 30.9%.

For the compound `CC/C(=C(/c1ccc(Cl)cc1)c1ccc(OCCN2CCCC2)cc1)c1ccc(OC)cc1`, the growth was 79.7%.

As for `CSc1nc2sc3c(c2c(=O)n1-c1ccc([N+](=O)[O-])cc1)CCCCC3`, the growth is 88.8%.

The values are drawn from PubChem BioAssay (NCI).
